The experiment concerns the target furin, P09958. In words: furin cleavage Z-score vs untreated control; higher = more cleavage, active = 3.5 or more, inactive = 1 or less, 8 variable residues between constant flanks. The procedure, abridged:
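Read counts from sequencing released DNA gave abundance for each bead-bound 8-mer peptide–cDNA fusion cut by purified furin over 7.5, 15 or 30 min. The cleavage Z-score compares log counts with furin-free reactions after lowess adjustment and median absolute deviation scaling.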

Some of the results follow. The true hit rate is not given.
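Note: purified furin at 1:10 enzyme:substrate in 50 mM HEPES pH 7.5.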

furin, P09958, sequence (P09958 whole entry, the tested form may be a part): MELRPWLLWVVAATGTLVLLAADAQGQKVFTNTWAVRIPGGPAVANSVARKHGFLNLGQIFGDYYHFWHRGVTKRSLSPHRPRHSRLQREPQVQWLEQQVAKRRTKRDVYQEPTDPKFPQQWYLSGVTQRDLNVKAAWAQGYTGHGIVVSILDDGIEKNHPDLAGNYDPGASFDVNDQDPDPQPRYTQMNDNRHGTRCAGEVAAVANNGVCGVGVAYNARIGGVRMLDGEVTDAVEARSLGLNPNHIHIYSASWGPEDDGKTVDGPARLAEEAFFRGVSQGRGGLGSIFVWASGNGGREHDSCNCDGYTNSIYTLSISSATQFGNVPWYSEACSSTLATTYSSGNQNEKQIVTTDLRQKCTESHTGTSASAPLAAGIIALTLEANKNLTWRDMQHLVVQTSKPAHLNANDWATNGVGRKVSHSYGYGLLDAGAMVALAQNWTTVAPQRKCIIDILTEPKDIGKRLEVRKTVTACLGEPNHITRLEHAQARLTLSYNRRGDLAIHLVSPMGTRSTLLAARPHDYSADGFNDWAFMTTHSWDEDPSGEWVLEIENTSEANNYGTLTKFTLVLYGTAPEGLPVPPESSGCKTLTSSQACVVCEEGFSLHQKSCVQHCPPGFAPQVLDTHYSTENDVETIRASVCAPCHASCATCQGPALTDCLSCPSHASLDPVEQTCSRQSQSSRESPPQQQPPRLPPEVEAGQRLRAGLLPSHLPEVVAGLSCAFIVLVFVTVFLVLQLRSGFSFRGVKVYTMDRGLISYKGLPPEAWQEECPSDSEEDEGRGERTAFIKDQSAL

For the sequence CAGGDIYHSVAGNASASA [HC1649], the “furin cleavage Z-score” value reads like this: (7.5 min) -1.03 (inactive); (15 min) -0.366 (inactive); (30 min) -0.802 (inactive).
Consider CASSPCSAHLAGNASASA [HC2497], for which the “furin cleavage Z-score” value was 0.244 (inactive) (7.5 min), 0.911 (inactive) (15 min) and 0.262 (inactive) (30 min).
Turning to CAAVLTSMLTAGNASASA [HC1245], the “furin cleavage Z-score” value (7.5 min) was -1.15 (inactive), the “furin cleavage Z-score” value (15 min) stood at 1.56 and the “furin cleavage Z-score” value (30 min) was 0.027 (inactive).
For the sequence CAVSRRARRFAGNASASA [FS-1436], the “furin cleavage Z-score” value by setting is: (7.5 min) 10.2 (active); (15 min) 11.6 (active); (30 min) 10.4 (active).
On to CAVSRRSRGIAGNASASA [FS-2857], for which the “furin cleavage Z-score” value by setting is: (7.5 min) 1.63; (15 min) 3.08; (30 min) 4.54 (active).
For the sequence CARSNRQLGIAGNASASA [FS-2185], the “furin cleavage Z-score” value is 0.465 (inactive) (7.5 min), -0.691 (inactive) (15 min) and 0.216 (inactive) (30 min).
On to CAAAARARRFAGNASASA [FS-1108], for which the “furin cleavage Z-score” value reads like this: (7.5 min) 2.41; (15 min) 5.92 (active); (30 min) 6.24 (active).
CANFHKARRFAGNASASA [FS-1143]: the “furin cleavage Z-score” value is -0.34 (inactive) (7.5 min), -0.616 (inactive) (15 min) and -0.0235 (inactive) (30 min).
Consider CANWQKLETFAGNASASA [HC1037], for which the “furin cleavage Z-score” value was 0.812 (inactive) (7.5 min), -1.06 (inactive) (15 min) and 0.807 (inactive) (30 min).
For CAVSKRHVRIAGNASASA [FS-2114], in that order: -0.647 (inactive), 1.47 and 2.71.
Consider CAAAAAAAAAAGNASASA [NE2], for which the “furin cleavage Z-score” value is 2.09 (7.5 min), 0.496 (inactive) (15 min) and 2.15 (30 min).
In the same order, the values of CANWQRARRFAGNASASA [FS-912] are 3.9 (active), 4.91 (active) and 5.21 (active).
On to CATAFVGAGLAGNASASA [HC1074], for which the “furin cleavage Z-score” value (7.5 min) is -0.799 (inactive), the “furin cleavage Z-score” value (15 min) is -0.776 (inactive) and the “furin cleavage Z-score” value (30 min) is -1.06 (inactive).
On to CAGVRLHRFAAGNASASA [HC1224], for which the “furin cleavage Z-score” value is, setting by setting: (7.5 min) -0.592 (inactive); (15 min) -0.925 (inactive); (30 min) -0.313 (inactive).
For CAQKKVTFDRAGNASASA [HC1395], in that order: -0.415 (inactive), -0.119 (inactive) and -0.531 (inactive).
For the sequence CAKYIMTCMSAGNASASA [HC982], the “furin cleavage Z-score” value by setting is: (7.5 min) -1.5 (inactive); (15 min) -0.454 (inactive); (30 min) -2.07 (inactive).
On to CAGEVQIVSTAGNASASA [HC689], for which the “furin cleavage Z-score” value is, setting by setting: (7.5 min) -0.7 (inactive); (15 min) 0.651 (inactive); (30 min) -0.62 (inactive).
As for CAYPGHITGHAGNASASA [HC315], the “furin cleavage Z-score” value reads like this: (7.5 min) 0.244 (inactive); (15 min) -0.868 (inactive); (30 min) 0.3 (inactive).
In the case of CAESENKVVIAGNASASA [HC1283], the “furin cleavage Z-score” value by setting is: (7.5 min) -1.56 (inactive); (15 min) -1.01 (inactive); (30 min) -1.31 (inactive).
Take CAMEVLRKRSAGNASASA [FS-911]: the “furin cleavage Z-score” value (7.5 min) was -0.513 (inactive), the “furin cleavage Z-score” value (15 min) is -0.258 (inactive) and the “furin cleavage Z-score” value (30 min) was 0.754 (inactive).
For CATLERRKRSAGNASASA [FS-1172], in that order: 11.2 (active), 9.64 (active) and 8.54 (active).
Regarding CAGKELRKRSAGNASASA [FS-998], the “furin cleavage Z-score” value reads like this: (7.5 min) 6.16 (active); (15 min) 6.24 (active); (30 min) 6.7 (active).
In the same order, the values of CACCCRRKRSAGNASASA [FS-118] are 7.96 (active), 7.28 (active) and 6.41 (active).
Turning to CALPIRRKRSAGNASASA [FS-1028], the “furin cleavage Z-score” value reads like this: (7.5 min) 13 (active); (15 min) 13.8 (active); (30 min) 9.29 (active).
CACQCRFFRSAGNASASA [FS-1313]: the “furin cleavage Z-score” value (7.5 min) is 0.733 (inactive), the “furin cleavage Z-score” value (15 min) is -1.88 (inactive) and the “furin cleavage Z-score” value (30 min) was -0.461 (inactive).
Turning to CAKVKANLLSAGNASASA [HC1409], the “furin cleavage Z-score” value was 0.199 (inactive) (7.5 min), -1.82 (inactive) (15 min) and -0.858 (inactive) (30 min).
In the case of CADYMEECSQAGNASASA [HC1809], the “furin cleavage Z-score” value by setting is: (7.5 min) 0.775 (inactive); (15 min) 0.374 (inactive); (30 min) -0.614 (inactive).
In the same order, the values of CAMEQCSQHLAGNASASA [HC1722] are 2.51, 1.08 and 0.422 (inactive).
Take CANGTMRIVGAGNASASA [HC1181]: the “furin cleavage Z-score” value was 0.253 (inactive) (7.5 min), 1.69 (15 min) and -0.0933 (inactive) (30 min).
In the case of CAEVVTITWVAGNASASA [HC145], the “furin cleavage Z-score” value (7.5 min) is -0.85 (inactive), the “furin cleavage Z-score” value (15 min) is 0.512 (inactive) and the “furin cleavage Z-score” value (30 min) is -0.407 (inactive).
With CAIFRAAVCTAGNASASA [HC750], the “furin cleavage Z-score” value is -0.737 (inactive) (7.5 min), -0.718 (inactive) (15 min) and -0.0235 (inactive) (30 min).
In the case of CACCSMSYSWAGNASASA [HC1370], the “furin cleavage Z-score” value (7.5 min) was 0.447 (inactive), the “furin cleavage Z-score” value (15 min) is -0.385 (inactive) and the “furin cleavage Z-score” value (30 min) is 0.225 (inactive).
For CADRHFRKRSAGNASASA [FS-925], the “furin cleavage Z-score” value by setting is: (7.5 min) 9.05 (active); (15 min) 11.3 (active); (30 min) 9.58 (active).
For CAERRKRKRSAGNASASA [FS-1119], the “furin cleavage Z-score” value is, setting by setting: (7.5 min) 11.5 (active); (15 min) 11.6 (active); (30 min) 9.13 (active).
As to CASNGRRKRSAGNASASA [FS-1570], the “furin cleavage Z-score” value (7.5 min) is 11 (active), the “furin cleavage Z-score” value (15 min) was 11.1 (active) and the “furin cleavage Z-score” value (30 min) was 9.24 (active).
Turning to CATLARRKRSAGNASASA [FS-1423], the “furin cleavage Z-score” value reads like this: (7.5 min) 11.4 (active); (15 min) 11.2 (active); (30 min) 9.32 (active).
For CAEVVTLTWVAGNASASA [HC144], the “furin cleavage Z-score” value was 0.108 (inactive) (7.5 min), 1.05 (15 min) and -0.447 (inactive) (30 min).
Take CACSLTPPHSAGNASASA [HC1415]: the “furin cleavage Z-score” value (7.5 min) was -1.29 (inactive), the “furin cleavage Z-score” value (15 min) is -4.97 (inactive) and the “furin cleavage Z-score” value (30 min) was -1.14 (inactive).
For CATRSVRKRSAGNASASA [FS-100], in that order: 10 (active), 8.16 (active) and 6.31 (active).
Regarding CATSSSRKRSAGNASASA [FS-572], the “furin cleavage Z-score” value runs as follows: (7.5 min) 1.17; (15 min) 0.258 (inactive); (30 min) 1.99.
CATRSFGSSSAGNASASA [HC1335]: the “furin cleavage Z-score” value was 0.518 (inactive) (7.5 min), -0.799 (inactive) (15 min) and -0.228 (inactive) (30 min).
For CAGYRRCRASAGNASASA [HC1508], the “furin cleavage Z-score” value (7.5 min) is 0.58 (inactive), the “furin cleavage Z-score” value (15 min) is -0.0246 (inactive) and the “furin cleavage Z-score” value (30 min) was 0.472 (inactive).
For the sequence CAWKKPDYEPAGNASASA [HC1311], the “furin cleavage Z-score” value (7.5 min) is -0.0824 (inactive), the “furin cleavage Z-score” value (15 min) was -0.0771 (inactive) and the “furin cleavage Z-score” value (30 min) was 0.0457 (inactive).

The values are drawn from the supplement of paper PMC3545927.
